LmPK inhibitor: inhibitors of Leishmania mexicana pyruvate kinase; Potency, µM (highest dose often 57.5 µM), for the others: at the top dose activity change, negative = inhibition, usual class: inhibitors; purified LmPK, Kinase-Glo ATP luminescence, 1 h; 0.37% of 290,000 active; Q27686; further: potency means the concentration at half of the fitted maximal effect; on the % scale 0 is the no-effect control and ±100 the full control effect
Target sequence (Q27686 whole entry, looked up): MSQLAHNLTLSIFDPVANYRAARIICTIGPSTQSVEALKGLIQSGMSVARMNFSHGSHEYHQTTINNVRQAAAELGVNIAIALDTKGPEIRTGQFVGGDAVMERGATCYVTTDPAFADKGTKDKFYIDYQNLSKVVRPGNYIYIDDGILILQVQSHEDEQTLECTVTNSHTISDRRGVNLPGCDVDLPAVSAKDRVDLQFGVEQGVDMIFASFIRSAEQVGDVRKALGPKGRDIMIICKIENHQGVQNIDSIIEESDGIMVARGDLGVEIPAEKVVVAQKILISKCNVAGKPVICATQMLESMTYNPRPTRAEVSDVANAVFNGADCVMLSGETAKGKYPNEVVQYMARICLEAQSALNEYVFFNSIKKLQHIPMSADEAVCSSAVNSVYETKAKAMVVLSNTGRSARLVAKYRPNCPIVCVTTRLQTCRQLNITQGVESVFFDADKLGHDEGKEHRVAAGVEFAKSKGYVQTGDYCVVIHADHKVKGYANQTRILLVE
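0.1 nM LmPK, 0.5 mM PEP, 0.1 mM ADP; 50 mM imidazole pH 7.2, 7 mM MgCl2, 50 mM KCl; 1 h RT. Kinase-Glo luminescence readout, normalized to no-enzyme (full inhibition) and uninhibited wells.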
CHX counter: counter-screen for Shiga toxin inhibitors: cycloheximide protein synthesis inhibition. cell reporter, cycloheximide protein synthesis inhibition counterscreen. max response, %. 12% of 300,000 active; in the data active means max response mostly above about 13%, no sharp cut-off; inactive means mostly below about 14%; further: read at 38.3 µM for the half of the compounds with a filed dose; 0% is about no effect
Pf growth 48h: P. falciparum growth inhibition at 48 hours (one generation); Potency, µM (top dose mostly 28.7 µM), without a hit: at the top dose activity change, negative = inhibition, most hits filed as inhibitors; AID 504832; 5.9% of 310,000 active; P. falciparum luciferase growth in erythrocytes, 48 h; further: potency means the concentration at half of the fitted maximal effect; on the % scale 0 is the no-effect control and ±100 the full control effect
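Read-out is firefly luciferase luminescence from an integrated reporter in P. falciparum, so falling signal marks reduced parasite growth. Infected erythrocytes were at 2% hematocrit and 0.1% parasitemia (final) in Albumax-supplemented RPMI 1640.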
Pf growth 96h: inhibits malaria parasite growth, 96 h; P. falciparum luciferase reporter growth, 96 h; Potency, µM (top dose mostly 28.7 µM), inactives show at the top dose activity change, negative = inhibition, usual class: inhibitors; 6.9% of 320,000 active; AID 504834; further: potency means the concentration at half of the fitted maximal effect; on the % scale 0 is the no-effect control and ±100 the full control effect
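Infected RBCs, 2% Hct / 0.05% parasitemia final; luciferase-reporter P. falciparum; cpd 96 h, 37 C, 5% CO2; luciferase detection reagent; luminescence.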
Shiga toxin inh: blocks Shiga toxin action in Vero cells | 9.2% of 290,000 active | Vero cells, Shiga toxin protein synthesis inhibition reporter | AID 2315 | inhibition, % at 38.7 µM; in the data active means inhibition mostly above about 28%, no sharp cut-off; inactive means mostly below about 43%; further: 0% is about no effect
An asterisk follows results filed as active; i = inactive; u = inconclusive; x = not tested or not shown; [ ] = remark or other dose. In the library only some 22% were active in any assay of this set; here they are far more common. Unless noted, the call rests on the fitted dose curve; in most records, active means well fitted inhibition curve with a large enough effect; inconclusive means small, poorly fitted or top-dose-only effect, or another doubt; inactive means no such curve, though single readings can be large or run the other way.

SMILES	LmPK inhibitor	CHX counter	Pf growth 48h	Pf growth 96h	Shiga toxin inh
CCOC(=O)C1=C(C)N=C2SCCC(=O)N2C1c1ccc(C(=O)OC)cc1 (stereo not given)	7%	-3	x	x	-3
Cc1onc(-c2ccncc2)c1C(=O)O	-5%	27*	14%	35%	55*
Clc1ccc(-n2nnnc2-c2cnc3ccc(Cl)cc3c2-c2ccccc2)cc1	4%	3	13µM*	12µM*	-5
CC(=O)N1c2ccc(S(=O)(=O)N3CCCCC3)cc2CC1C(=O)Nc1ccc(F)cc1C (stereo not given)	-8%	1	-20%	250%	-5
COc1ccc(N2CCN(c3ncnc4scc(-c5ccc(C)cc5)c34)CC2)cc1	6%	-2	u	u	-3
Fc1ccc2nc(N3CCOCC3)sc2c1	-11%[11.5 µM]	35*	79%	105%	107*
Cc1ccc(OCCOC(=O)c2cccc(S(=O)(=O)N3CC(C)OC(C)C3)c2)cc1 (stereo not given)	x	x	13µM*	u	x
Cn1cc(O)nc1NC(=O)Nc1cccc(Cl)c1	x	x	39%	-13%	x
CCC(O)CNc1nc(-n2nc(C)cc2C)nc2sc3c(c12)CCCC3 (stereo not given)	4%	-1	x	x	-18
COc1ccc(CCNC(=O)CC2Oc3ccc(Cl)cc3NC2=O)cc1OC (stereo not given)	4%	-1	x	-23%	8
O=C(Cc1ccccc1)NCCCc1ccccc1	1%	17	33%	-40%	52
O=C(NCCc1ccc(Cl)cc1)Nc1ccc(Cl)cc1	-1%	13	-1%	-16%	43*
O=C(NNC1=NC2(CCCC2)Cc2ccccc21)c1ccncc1	-4%	-6	-11%	u	-1
CCOc1ccc(-n2c([S-])c(C(=O)Nc3ccc(S(=O)(=O)N4CCOCC4)cc3)[n+]3cc(C(N)=O)ccc23)cc1	5%	-3	12µM*	u	-10
Cc1nn(-c2ccccc2)c(Oc2ccccc2)c1C=O	-6%	1	-3%	-22%	-1
CCOC(=O)C1(Cc2cccc(F)c2)CCN(Cc2ccc(COC)o2)CC1	0%	-2	-11%	-10%	-17
O=C(Nc1ccccc1)Oc1cccc(Br)c1	-7%	14*	31%	22%	28
CCOC(=O)c1c(S(=O)(=O)Nc2ccc(C)cn2)c(C)n(C)c1C	2%	5	17%	10µM*	5
COc1ccc(C(=S)N2CCC(C(N)=O)CC2)cc1Br	0%	0	45%	12%	-7
O=S(=O)(c1ccccc1)N(F)S(=O)(=O)c1ccccc1	x	x	42%	29%	x
CNC(=S)N/N=C/c1cccc(OCc2ccccc2F)c1	-11%	27*	-16%	20%	52*
C[C@@H](NC(=O)[C@@H]1Cc2ccccc2CN1C(=O)OC(C)(C)C)C(=O)NC1CCCCC1	9%	10	u	13µM*	-2
CCCCCn1c(=O)c(-c2nc3ccccc3[nH]2)c(O)c2ccccc21	-2%	-2	u	23%	4
CCCn1c2c(c(=N)c3c1CCC3)CCC2	0%	0	0.37µM*	u	4
O=C(NCc1ccccc1)c1nc2c(nnn2Cc2cccc(Cl)c2)c(=O)[nH]1	1%	-4	-18%	2.9µM*	-2
SMILES	LmPK inhibitor	CHX counter	Pf growth 48h	Pf growth 96h	Shiga toxin inh
CCN1CC=C(c2c[nH]c3ccccc23)CC1	-3%	-1	1µM*	40%	26
O=C(O)c1cc(-n2[nH]c(=O)c3ccccc3c2=O)ccc1Cl	3%	44*	12%	20%	148*
COc1ccccc1-c1cc(-c2ccccc2)nc(=O)[nH]1	-5%	0	u	u	-12
O=C(NCc1ccccn1)c1cc(-c2ccc(-c3ccccc3)cc2)nc2ccccc12	4%	20*	u	u	128*
CC(=O)Nc1ccc(-c2csc(NC(=O)CCCc3cccs3)n2)cc1	-1%	9	-19%	-17%	28
Cc1cnc(NC(=O)c2cccc(S(=O)(=O)N3CCOCC3)c2)s1	x	x	18%	u	x
CCC(=O)Nc1c(-c2ccc(C)cc2)nc2ccc(C)cn12	1%	4	u	12µM*	2

Screening data from PubChem BioAssay.
